Assay outcomes deposited in PubChem by several laboratories.
HIF-2a block: inhibitors of HIF-2a; 360,000 compounds, 0.72% hits; inhibition, % at 18.8 µM; 786-0 RCC cells HIF-2a reporter, luciferase luminescence, overnight;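 active = inhibition of the luminescence signal of 40% or more relative to plate controls, in a single-dose primary screen at 18.75 µM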
Shn3 inh set2: Schnurri-3 reporter inhibition in Clone20 osteoblasts | inhibition, % at 12.5 µM | AID 588674 | 360,000 compounds, 0.52% hits | Clone20 osteoblast Shn3 3'UTR firefly luciferase, 24 h;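 active = mean inhibition of at least 75% with every replicate also reaching 75%; inconclusive = mean inhibition at least 75% but some replicate below; inactive = mean inhibition below 75%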;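 note: 0% = median of neutral control wells and 100% = pilot-screen positive control compound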
TRPM1 prom inh: reduces MITF-dependent TRPM1 promoter luciferase signal; inhibition, % at 12.5 µM; AID 488899; 330,000 compounds, 0.83% hits; SK-MEL-5 TRPM1 promoter luciferase, 24 h;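 active = mean inhibition across replicates of 60% or more, whatever share of single replicates reaches that level; inconclusive = some that reach 60%, reason not given; inactive = mean inhibition across replicates below 60%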
KKLEB tox: CF airway cell cytotoxicity counter-screen; KKLEB CF airway cells viability, ATPlite luminescence, overnight; active compounds read low; cells stimulated with P. aeruginosa culture filtrate; activity change (cytotoxicity), % at 5 µM; 360,000 compounds, 0.36% hits; AID 602141;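 active = corrected activity change at or below -50% at 5 µM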
Peg3 promoter: Peg3 promoter activity inhibition | HeLa PEG-Prom luciferase reporter, luminescence, overnight | inhibition, % at 20 µM | 360,000 compounds, 1.7% hits | AID 588405;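 active = inhibition of at least 50% at 20 µM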
CF NFkB inh: cystic fibrosis NF-kB activation inhibition | KKLEB NF-kB-GFP reporter, PAF-induced, GFP fluorescence overnight | 360,000 compounds, 0.86% hits | AID 588850 | inhibition, % at 5 µM;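 active = at least 50% inhibition at 5 µM, scaled per plate between neutral and stimulator controls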;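 note: PAF is a Pseudomonas aeruginosa culture filtrate used as stimulus; plate controls were PAF-stimulated DMSO wells for no effect and unstimulated DMSO wells for full effect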
An asterisk follows results filed as active; ? = inconclusive; . = no result given. Shown are actives, neighbours in structure and some others; about 2.8% of the full set was active somewhere.

SMILES	HIF-2a block	Shn3 inh set2	TRPM1 prom inh	KKLEB tox	Peg3 promoter	CF NFkB inh
COc1ccc(C(NC(=O)c2cccnc2)c2cc(Cl)c3cccnc3c2O)cc1OC (configuration not stated)	10	93*	19	0	34	-2
Clc1nc(-c2ccccc2)c2ccccc2n1	9	10	4	7	11	11
CC(=O)Nc1ccc2nc(NC(=O)c3ccc([N+](=O)[O-])o3)sc2c1	-18	3	51	-24	-3	81*
Cc1ccccc1OCC(=O)Nc1ccc([N+](=O)[O-])cc1	-122	-35	-23	5	-57	-23
COc1cc(C(CCN2CCCC(C)C2)c2c(OC)cc(OC)c3c(-c4ccccc4)cc(=O)oc23)cc(OC)c1OC (configuration not stated)	13	12	90*	-6	87*	3
COc1nc(Nc2nc3ccccc3c(=O)[nH]2)nc2ccc(C)cc12	-41	52	26	0	98*	48
O=C1C=CC(=O)N1c1ccc(O)cc1	-1	6	7	1	110*	12
CCC(=O)N1CCN(c2ccc(NC(=O)c3cc4ccccc4o3)cc2Cl)CC1	-91	53	52	2	108*	18
COc1cc(OC)c(OC)cc1CN1CCN(Cc2ccco2)CC1	15	-7	-4	2	-2	-9
C[C@]12c3[nH]c4ccc(Cl)cc4c3CCN1C(=O)[C@@H](CC(=O)NCC13CC4CC(CC(C4)C1)C3)C[C@@H]2C(=O)N1CCCCC1	-16	34	3	-24	56*	37
CC1=NN(c2ccccc2)C(=O)/C1=C\C=C\c1ccccc1	87*	15	.	7	71*	-2
C[C@H](NC(=O)c1nc[nH]c1C(=O)N1CCN(C(=O)OC(C)(C)C)CC1)C(=O)OC(C)(C)C	-5	2	-1	6	-24	-9
O=C1Nc2cc(C(=O)NCCCN3CCCC3)ccc2S/C1=C/c1cccc(Cl)c1	-8	3	.	0	99*	22
CC(C)(C)c1ccc(/C=N/Nc2cccc(C(=O)O)c2)cc1	9	22	61*	-4	-43	-4
C/C(=N\NC(=O)C(C)Oc1ccc([N+](=O)[O-])cc1)c1ccccn1 (configuration not stated)	-17	83*	83*	-9	44	1
CCN(CC)c1ccc(N)cc1	-33	?	86*	-15	18	28
CCCCC(=O)NC(c1cccs1)c1cc(Cl)c2cccnc2c1O (configuration not stated)	7	24	45	-15	51*	4
NC(=O)N=Nc1c2[nH]c3ccccc3nc-2c2ccccc12	23	7	49	6	72*	-156
COc1ccc(Cl)cc1C(=O)N1CCN(Cc2ccc3c(c2)OCO3)CC1	18	24	-3	8	23	-6
NC(=O)c1ccc(NC(=O)CS(=O)(=O)c2cn(CC(=O)N3CCCCC3)c3ccccc23)cc1	2	13	-1	3	6	-10
CN1C(=O)Cc2cc(S(=O)(=O)Nc3ccc(N4CCOCC4)cc3)ccc21	16	-5	-3	4	5	1
Fc1ccccc1N1CCN(Cc2cc(-c3ccccc3)on2)CC1	-6	6	-3	7	12	25
COc1cc(NC(=O)c2ccc([N+](=O)[O-])o2)ccc1NC(=O)c1ccco1	-45	68	84*	-15	57*	10
Cn1c(=O)c2c(ncn2CC(=O)OCC(=O)NNC(=O)c2ccc(Cl)cc2)n(C)c1=O	3	-10	2	2	-6	14
Cc1cc(NC2CCCCC2)nc(NCc2ccccc2)n1	5	78	8	-9	65*	9
SMILES	HIF-2a block	Shn3 inh set2	TRPM1 prom inh	KKLEB tox	Peg3 promoter	CF NFkB inh
Clc1ccc(/C=C/c2nc3ccccc3[nH]2)c(Cl)c1	-93	-28	5	-76*	-83	-18
COc1ccc(N=Nc2ccc(O)c3ncccc23)cc1	-39	91*	69*	2	-32	3
Nc1nc(=S)c2[nH]cnc2[nH]1	13	-4	78*	-6	63*	2
Cc1cc(C)n2nc(C(=O)N/N=C/c3ccco3)nc2n1	6	0	-4	1	10	-7
CCN(CC)CCN1CCN(c2cnc(C)cn2)CC1	1	-10	.	2	6	-8
O=C(Nc1ccccc1)c1ccc(-c2ccccc2)s1	-310	-50	-86	10	-341	-34
COC(=O)c1cnn(-c2nc(OC)cc(OC)n2)c1C	2	-13	-12	16	-5	-26
COc1ccc(C(CC(=O)c2ccccc2)CC(=O)c2ccccc2)cc1	-46	-12	-4	-1	-2	1
O=C(Nc1ccccc1Cc1ccccc1)c1ccccc1NS(=O)(=O)c1ccc(Cl)s1	14	83	-14	-49	35	63*
CCN(C(=O)COC(=O)Cc1ccc(F)cc1)c1c(N)n(Cc2ccccc2)c(=O)[nH]c1=O	5	-3	0	1	8	-4
Cc1cc(OCC(O)CN2CCc3ccccc3C2)ccc1Cl (configuration not stated)	-16	-6	-7	-9	-3	6
O=C(C[C@H]1C/C=C\C[C@H](Cc2ccc(F)cc2)C(=O)O[C@@H](c2ccccc2)CNC1=O)N[C@@H](CO)Cc1ccccc1	-1	18	8	-8	42	-15
COc1ccc(C=CC(=O)c2ccc(OCc3ccccc3)c(OC)c2)cc1OC	7	-15	.	2	30	-22
CC[n+]1ccc(/C=C2\Sc3ccccc3N2CCCS(=O)(=O)[O-])c2ccccc21	6	67	8	17	8	-8
O=C(Nc1nc(-c2ccccn2)cs1)c1cc(Cl)ccc1[N+](=O)[O-]	-49	97*	79*	-2	47	-44
C(=C\c1nc(N2CCCC2)c2ccccc2n1)/c1ccccc1	-78	-1	2	-5	103*	-87
CCCCNc1c(-c2ccc(OC)c(SC3CCCCC3)c2)nc2cc(C)ccn12	-17	37	5	-4	56*	28
CNc1ncnc(Sc2nc(N)nc3nc[nH]c23)c1[N+](=O)[O-]	9	-3	71*	5	48	4
CCOC(=O)c1[nH]c2ccc(F)cc2c1NC(=O)CN1CCN(C/C=C/c2ccccc2)CC1	17	30	47	-14	65*	3
Cc1ccc(NC(=O)Cn2c(O)c(N=NC(N)=O)c3ccccc32)cc1	16	8	14	8	21	-14
